Reference: PubChem BioAssay
The list shows a part of the results. The source made the active and inactive calls.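 How the source made its calls, unless noted: active means mean inhibition above about 50% in the one-dose retest (limit read from the data); inactive means the rest.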

How the values were obtained:
[1] = biological target: Sentrin-specific protease 8 (Homo sapiens) (UniProt Q96LD8); assay: human SENP8 peptidase blockers, hit retest – biochemical, luminescence, single concentration, confirmation (AID 488912;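 active means mean inhibition across replicates above about 50%, limit read from the data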); conditions: Recombinant SENP8, Z-RLRGG-aminoluciferin luminescence, 60 min; at 12.5 µM; stronger effect = higher value
Chain of Sentrin-specific protease 8 (Homo sapiens) (Q96LD8 whole entry, looked up, the tested form may be a part): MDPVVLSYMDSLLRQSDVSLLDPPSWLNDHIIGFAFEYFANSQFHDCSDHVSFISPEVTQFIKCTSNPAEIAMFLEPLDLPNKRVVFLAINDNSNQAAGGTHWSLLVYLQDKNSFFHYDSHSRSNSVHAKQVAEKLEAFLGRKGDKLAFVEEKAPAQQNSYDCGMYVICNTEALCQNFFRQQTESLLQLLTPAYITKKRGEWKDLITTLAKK

[2] = biological target: Sentrin-specific protease 6 (Homo sapiens) (UniProt Q9GZR1); assay: inhibition of human SENP6 catalytic domain – biochemical, luminescence, single concentration, confirmation (AID 488915); conditions: recombinant SENP6, Z-RLRGG-aminoluciferin luminescence; at 12.5 µM; stronger effect = higher value
Chain of Sentrin-specific protease 6 (Homo sapiens) (Q9GZR1 628-1112 limits assumed): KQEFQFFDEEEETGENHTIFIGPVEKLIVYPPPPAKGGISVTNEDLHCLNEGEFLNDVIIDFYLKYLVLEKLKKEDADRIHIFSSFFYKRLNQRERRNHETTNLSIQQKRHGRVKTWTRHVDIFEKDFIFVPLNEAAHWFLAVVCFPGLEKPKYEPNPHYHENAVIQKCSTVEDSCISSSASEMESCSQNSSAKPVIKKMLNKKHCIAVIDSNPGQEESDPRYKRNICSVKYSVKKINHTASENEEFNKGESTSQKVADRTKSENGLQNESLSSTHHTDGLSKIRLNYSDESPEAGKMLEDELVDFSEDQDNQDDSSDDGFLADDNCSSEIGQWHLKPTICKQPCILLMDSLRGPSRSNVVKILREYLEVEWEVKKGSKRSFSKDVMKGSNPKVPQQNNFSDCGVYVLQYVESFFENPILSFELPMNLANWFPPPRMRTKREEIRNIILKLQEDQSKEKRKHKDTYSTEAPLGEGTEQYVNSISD

[3] = biological target: Sentrin-specific protease 7 (Homo sapiens) (UniProt Q9BQF6); assay: human SENP7 peptidase blockers, hit retest – biochemical, luminescence, single concentration, confirmation (AID 488917); conditions: recombinant SENP7, Z-RLRGG-aminoluciferin luminescence, 40 min; at 12.5 µM; stronger effect = higher value
Chain of Sentrin-specific protease 7 (Homo sapiens) (Q9BQF6 706-1050 limits assumed): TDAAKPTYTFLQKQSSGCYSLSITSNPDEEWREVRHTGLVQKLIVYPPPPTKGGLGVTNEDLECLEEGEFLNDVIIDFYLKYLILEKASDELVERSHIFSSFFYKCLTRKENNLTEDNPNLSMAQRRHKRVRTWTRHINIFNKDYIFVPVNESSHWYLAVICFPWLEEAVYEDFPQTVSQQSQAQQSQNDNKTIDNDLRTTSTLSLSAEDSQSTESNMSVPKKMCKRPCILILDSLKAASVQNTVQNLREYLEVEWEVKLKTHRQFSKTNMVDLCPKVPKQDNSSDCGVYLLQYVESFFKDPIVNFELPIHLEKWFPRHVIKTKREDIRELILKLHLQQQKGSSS

[4] = biological target: Caspase-3 (Homo sapiens) (UniProt P42574); assay: human caspase-3 activity blockade, out-of-family – biochemical, single concentration, selectivity assay for SENP inhibitor project, confirmation (AID 488918;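 active means mean inhibition above about 50%, limit read from the data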;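 further: plate controls were enzyme with DMSO for no effect and wells without caspase-3 for full effect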); conditions: purified caspase-3, Z-DEVD-aminoluciferin luminescence, 60 min; at 12.5 µM; stronger effect = higher value
Chain of Caspase-3 (Homo sapiens) (P42574 28-227 limits assumed): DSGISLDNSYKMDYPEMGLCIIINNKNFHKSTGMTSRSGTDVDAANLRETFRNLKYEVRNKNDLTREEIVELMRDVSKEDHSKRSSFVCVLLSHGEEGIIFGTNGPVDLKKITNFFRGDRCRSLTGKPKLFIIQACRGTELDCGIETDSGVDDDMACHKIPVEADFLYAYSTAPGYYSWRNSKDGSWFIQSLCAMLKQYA

[5] = Ultra-Glo luciferase signal interference – biochemical, single concentration, SENP8 reaction pre-completed, artefact control for SENP inhibitor project, confirmation (AID 488919;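 active means mean inhibition above about 50% when retested at one dose, limit read from the data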;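 further: plate controls were DMSO wells with completed reaction for no effect and substrate without enzyme for full effect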); conditions: Pre-incubated SENP8/Z-RLRGG-aminoluciferin, luciferase luminescence interference; at 12.5 µM; stronger effect = higher value

Measured: inhibition

O=C(OC1CCOC1=O)c1ccc(-c2nc3ccccc3s2)s1 (stereo not given)
active: [1] 92.5% | [2] 95.8% | [3] 100% | [4] 96.3% | [5] 83.8%

CC(C)(C)c1ccc(NC(=O)NCc2ccco2)cc1
inactive: [1] -28.3% | [2] -17.7% | [3] -5.7% | [4] -5.5% | [5] -7.2%

CCc1ccc(NC(=O)C(=O)NNC(=O)c2cccs2)cc1
inactive: [5] 5.2%
active: [1] 58.4% | [2] 73.4% | [3] 93.2% | [4] 89.9%

CC(=NCc1ccco1)c1c(C(F)(F)F)[nH]n(-c2nc3ccccc3s2)c1=O
active: [1] 91.7% | [2] 91.9% | [3] 99.8% | [4] 98.1% | [5] 89.3%

O=C(Nc1ccc(C(=O)O)c(O)c1)c1ccccc1
active: [1] 73% | [2] 73.7% | [3] 94.9% | [4] 93.7% | [5] 82.8%

COc1ccc(C(=O)COC(=O)c2ccc([N+](=O)[O-])s2)cc1OC
inactive: [1] 4.2% | [2] 46.8% | [3] 7.5% | [4] 14.1% | [5] 6.4%

O=C(Nc1nnc(C2CC2)s1)c1ccccn1
inactive: [1] 49.3% | [2] 49.2%
active: [3] 82.6% | [4] 83.6% | [5] 59.4%

CN1C(=O)/C(=C\c2cc(Br)cs2)c2ccccc21
inactive: [1] 27.2% | [2] 42.4% | [3] 23% | [4] 18% | [5] 12.1%

COc1ccc(/C=N/Nc2ccccc2C(=O)O)cc1
active: [1] 97.3% | [2] 97.5% | [3] 103% | [4] 96% | [5] 97.6%

COc1ccc(C(CC(=O)c2ccccc2)S(=O)(=O)c2ccccc2)cc1 (stereo not given)
inactive: [1] 25% | [2] 33.4% | [3] 30.3% | [4] 9% | [5] 4.7%

Cc1c(Cl)cccc1NC(=O)Nc1ccc(C(=O)N2CCCC2)cc1
inactive: [1] 20.5% | [2] 43% | [5] 11.4%
active: [3] 77.1% | [4] 60.3%

Nc1ccccc1/C=N\N=C/c1ccccc1N
active: [1] 52.9% | [3] 85.6% | [4] 68.3%
inactive: [2] 45.3% | [5] 3.9%

Fc1ccc2nc(N3CCCCC3)sc2c1
active: [2] 78.8% | [3] 97.3% | [4] 80.5%
inactive: [1] 7.7% | [5] 18.4%

O=C(Nc1ccc(F)cc1)c1cc2c(s1)CCCC2
active: [1] 93.3% | [2] 93.7% | [3] 101% | [4] 84% | [5] 84.2%

COc1ccc2occ(C(=O)c3ccc(N=C(C)N(C)C)cc3)c2c1
active: [3] 73% | [4] 65.7% | [5] 51.3%
inactive: [1] 44.8% | [2] 42.5%

C/C(=N\Nc1nc2ccccc2[nH]1)c1cccs1
inactive: [1] 49.6% | [2] 49.2%
active: [3] 81.2% | [4] 63.1% | [5] 61.7%

CNc1nc(Nc2ccc(C)c(Cl)c2)nc(N)c1[N+](=O)[O-]
inactive: [5] 18.3%
active: [1] 97.8% | [2] 98.7% | [3] 103% | [4] 96.9%

COC(=O)c1sc(NC(=O)c2ccc(OC)cc2OC)nc1C
active: [1] 56.9% | [4] 66.4%
inactive: [2] 34.4% | [3] 22.1% | [5] -5.6%

O=C(NC(=O)c1ccccc1)Nc1ccccc1O
active: [3] 69.7% | [4] 73.3%
inactive: [1] -10% | [2] 6.3% | [5] 23.8%

O=C(Nc1sc2c(c1C(=O)O)CCC2)c1ccccc1F
active: [1] 94.5% | [2] 96.2% | [3] 102% | [4] 96.3% | [5] 94.5%
